Laboratory results from PubChem BioAssay (NCI).
About 83,000 compounds went through this panel and 20% of them were active in at least one assay; those are over-represented in the sample as a whole.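 96-well plates, one dose, 48 hours. Percent growth reported; active if below 10.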 Values without a mark were called inactive. Calls of active or inactive are those of the source.

Tests used:
Assay in all cases: NCI-60 one-dose screen, 48 h (100 = growth as untreated, 0 = no growth, -100 = all killed)
Conditions in all cases: 10 µM unless noted
HCT-15 colon = test system: HCT-15 colon
HT29 colon = test system: HT29 colon
SNB-19 CNS = test system: SNB-19 CNS
PC-3 prostate = test system: PC-3 prostate
SK-MEL-5 melanoma = test system: SK-MEL-5 melanoma
UACC-62 melanoma = test system: UACC-62 melanoma
LOX IMVI melanoma = test system: LOX IMVI melanoma
SN12C renal = test system: SN12C renal
UO-31 renal = test system: UO-31 renal
TK-10 renal = test system: TK-10 renal
A498 renal = test system: A498 renal
CCRF-CEM leukemia = test system: CCRF-CEM leukemia
MOLT-4 leukemia = test system: MOLT-4 leukemia
SK-MEL-28 melanoma = test system: SK-MEL-28 melanoma
SK-MEL-2 melanoma = test system: SK-MEL-2 melanoma
ACHN renal = test system: ACHN renal
SNB-75 CNS = test system: SNB-75 CNS
U251 CNS = test system: U251 CNS
CAKI-1 renal = test system: CAKI-1 renal
EKVX NSCLC = test system: EKVX NSCLC

With FC(F)(F)c1cc(-c2nnc3n2N=C(Cl)CS3)cc(C(F)(F)F)c1 the growth (HCT-15 colon) was 96.8%, the growth (HT29 colon) was 113% and the growth (SNB-19 CNS) was 107%. It also gave a growth (PC-3 prostate) of 96.2%, a growth (SK-MEL-5 melanoma) of 98.9% and a growth (UACC-62 melanoma) of 101%. The growth (LOX IMVI melanoma) was 77.1%, the growth (SN12C renal) was 82.1% and the growth (UO-31 renal) was 97.9%. It also gave a growth (TK-10 renal) of 118%, a growth (A498 renal) of 108% and a growth (CCRF-CEM leukemia) of 20.5%. For the same compound, the growth (MOLT-4 leukemia) was -17.6% (active).
In the case of COc1ccc(-n2nc(C(=O)Nc3ccc(F)cc3)nc2-c2cc(OC)c(OC)c(OC)c2)cc1, the growth (HCT-15 colon) is reported as 82.2%, the growth (HT29 colon) is reported as 95.8% and the growth (SNB-19 CNS) is reported as 92.3%. The growth (PC-3 prostate) was 79.2%, the growth (SK-MEL-5 melanoma) was 80.3% and the growth (UACC-62 melanoma) was 83.7%. It also gave a growth (LOX IMVI melanoma) of 94.3%, a growth (SK-MEL-28 melanoma) of 119% and a growth (SK-MEL-2 melanoma) of 102%. For the same compound, the growth (SN12C renal) was 92.4%, the growth (UO-31 renal) was 51.6% and the growth (TK-10 renal) was 112%. The growth (ACHN renal) was 89.8%, the growth (A498 renal) was 66.6% and the growth (CCRF-CEM leukemia) was 83.2%. The growth (MOLT-4 leukemia) was 69.9%.
COc1ccc(/C=C(\C#N)c2cc(OC)c(OC)c(OC)c2)cc1 was tested, and the growth (HCT-15 colon) was 15.2%, the growth (HT29 colon) was 6.29% (active) and the growth (SNB-75 CNS) was 30.3%. For the same compound, the growth (U251 CNS) was 15.4%, the growth (PC-3 prostate) was 28% and the growth (SK-MEL-5 melanoma) was -37.4% (active). It also gave a growth (UACC-62 melanoma) of 36.2%, a growth (LOX IMVI melanoma) of 27% and a growth (SK-MEL-2 melanoma) of 64.7%. The growth (SN12C renal) was 27.9%, the growth (UO-31 renal) was 28.5% and the growth (ACHN renal) was 24.7%. For the same compound, the growth (CAKI-1 renal) was 41.4%, the growth (A498 renal) was 7.06% (active) and the growth (CCRF-CEM leukemia) was 14.9%. The growth (MOLT-4 leukemia) was 8.39% (active).
COc1cc(C2CC(c3cccc(Nc4ccnc5cc(Cl)ccc45)c3)=NN2C=O)cc(OC)c1OC (stereo not given) was tested, and the growth (HCT-15 colon) was 27.6%, the growth (HT29 colon) was -54.3% (active) and the growth (SNB-75 CNS) was -26.9% (active). The growth (U251 CNS) was 21.5%, the growth (PC-3 prostate) was 16.7% and the growth (SK-MEL-5 melanoma) was 4.37% (active). For the same compound, the growth (UACC-62 melanoma) was -35% (active), the growth (LOX IMVI melanoma) was 19.9% and the growth (SK-MEL-28 melanoma) was 7.27% (active). For the same compound, the growth (SK-MEL-2 melanoma) was -18.1% (active), the growth (EKVX NSCLC) was 32% and the growth (SN12C renal) was 19.7%. The growth (UO-31 renal) was 2.53% (active), the growth (TK-10 renal) was 2.13% (active) and the growth (ACHN renal) was -6.99% (active). For the same compound, the growth (CAKI-1 renal) was -31.1% (active), the growth (A498 renal) was -16.4% (active) and the growth (CCRF-CEM leukemia) was 2.72% (active). The growth (MOLT-4 leukemia) was 9.97% (active).
For COc1cc2ccc(C(C)=O)cc2cc1OC, the growth (HCT-15 colon) was 97.3%, the growth (HT29 colon) was 112% and the growth (SNB-19 CNS) was 104%. It also gave a growth (PC-3 prostate) of 91.2%, a growth (SK-MEL-5 melanoma) of 96.5% and a growth (UACC-62 melanoma) of 89.4%. For the same compound, the growth (LOX IMVI melanoma) was 92.3%, the growth (SK-MEL-28 melanoma) was 131% and the growth (SK-MEL-2 melanoma) was 108%. The growth (SN12C renal) was 95.1%, the growth (TK-10 renal) was 138% and the growth (ACHN renal) was 91.9%. For the same compound, the growth (A498 renal) was 65%, the growth (CCRF-CEM leukemia) was 118% and the growth (MOLT-4 leukemia) was 127%.
Cc1cc2nc(CN)[nH]c2cc1C was tested, and the growth (HCT-15 colon) was 109%, the growth (HT29 colon) was 51.3% and the growth (SNB-75 CNS) was 92%. The growth (U251 CNS) was 100%, the growth (PC-3 prostate) was 99.8% and the growth (SK-MEL-5 melanoma) was 104%. For the same compound, the growth (UACC-62 melanoma) was 113%, the growth (LOX IMVI melanoma) was 109% and the growth (SK-MEL-28 melanoma) was 108%. For the same compound, the growth (SK-MEL-2 melanoma) was 110%, the growth (SN12C renal) was 111% and the growth (UO-31 renal) was 101%. For the same compound, the growth (TK-10 renal) was 104%, the growth (ACHN renal) was 112% and the growth (CAKI-1 renal) was 108%. The growth (A498 renal) was 98.7% and the growth (MOLT-4 leukemia) was 102%.
Work on CC(=O)Nc1ccc(/C=N/N2CCCCCC2)cc1 yielded a growth (HCT-15 colon) of 102%, a growth (HT29 colon) of 102% and a growth (SNB-75 CNS) of 86.2%. The growth (U251 CNS) was 90.4%, the growth (PC-3 prostate) was 109% and the growth (SK-MEL-5 melanoma) was 106%. For the same compound, the growth (UACC-62 melanoma) was 95.9%, the growth (LOX IMVI melanoma) was 101% and the growth (SK-MEL-28 melanoma) was 103%. For the same compound, the growth (SK-MEL-2 melanoma) was 118%, the growth (EKVX NSCLC) was 98.8% and the growth (SN12C renal) was 83.3%. It also gave a growth (UO-31 renal) of 93.9%, a growth (TK-10 renal) of 114% and a growth (ACHN renal) of 79.1%. It also gave a growth (CAKI-1 renal) of 92.7%, a growth (A498 renal) of 108% and a growth (CCRF-CEM leukemia) of 106%. It also gave a growth (MOLT-4 leukemia) of 102%.
